PriA SSB inh: K. pneumoniae PriA-SSBct interaction inhibition; AlphaScreen SSBct-PriA binding, biotinylated peptide; inhibition, % at 33 µM; 0.6% of 430,000 active; AID 1272365; in the data active = inhibition mostly above about 37%, no sharp cut-off; inactive = mostly below about 20%;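 also: plate controls were negative control peptide for no effect and reference peptide for full effect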
PrP 5UTR inh: inhibition of PrP 5' UTR reporter expression; cell-based PrP 5' UTR mRNA reporter, plate reader; inhibition, % (no concentration beside the values); 0.35% of 340,000 active; AID 488862; in the data active = inhibition above about 52%; also: 0 = median of the neutral control wells
BH1578 lux ind: quorum light induction in luxS cqsA deficient V. cholerae | V. cholerae BH1578 lux reporter, luminescence, 6 h | activation, % at 18.7 µM | 0.16% of 350,000 active | AID 588436; in the data active = activation mostly above about 9.7%, no sharp cut-off
PrPC TRFRET: inhibitors of human cell surface prion protein PrPC | inhibition, % at 13.8 µM | TR-FRET read-out | P04156 | AID 720596 | 0.43% of 370,000 active; in the data active = inhibition above about 24%; also: 0% = median of the test wells and 100% = reference compound wells
FadD28 FP inh: blocks FadD28 binding to the bisubstrate probe; fluorescence polarization; inhibition, % at 12.5 µM; 0.22% of 360,000 active; in the data active = inhibition above about 8.5%, passing the limit was not always enough
* hit, by the source's call; i = inactive; x = no result given; + = active, no number. Hits are enriched below; roughly 1.4% of the tested compounds scored in any of these assays.

SMILES | PriA SSB inh | PrP 5UTR inh | BH1578 lux ind | PrPC TRFRET | FadD28 FP inh
Cc1nc2ccccc2[nH]c1=O | -12 | -23 | 0 | 7 | -1
COc1ccccc1-c1ccc(=O)n(CC(=O)N2CCN(c3ccc(-c4ccccn4)nn3)CC2)n1 | 104* | x | x | x | x
O=C(Nc1nc(-c2ccccn2)cs1)c1ccccn1 | 162* | x | x | x | x
CCN(CC)c1ccc2nc3ccc(N)cc3[n+](-c3ccccc3)c2c1 | 54* | -19 | i | -51 | 48*
O=C(N/N=C/c1ccncc1)c1cc2ccccc2cc1O | x | -18 | 1 | -2 | -4
O=C(Nc1nc(-c2ccccn2)cs1)C1=COCCO1 | 106* | x | x | x | x
O=C(CSc1ccc(-c2ccccn2)nn1)Nc1ccccc1F | 84* | x | x | x | x
COc1ccc(NS(=O)(=O)c2c(C)cc(C)c(N(C)S(C)(=O)=O)c2C)cc1 | -11 | x | x | x | x
O=C(O)CN1C(=O)NC2(CCOc3ccccc32)C1=O (stereo unspecified) | 2 | -14 | 0 | -6 | -2
OCc1ccnc(-c2ccccn2)n1 | 89* | x | x | x | x
Cc1cc2cc(CNC(=O)Cc3ccccc3)ccc2n1C | 26 | x | x | x | x
CCS(=O)(=O)N1Cc2ccccc2CC1C(=O)NC(C)C12CC3CC(CC(C3)C1)C2 (stereo unspecified) | -2 | -27 | -2 | 31* | 0
O=C(N1CCC(Oc2ncccn2)CC1)C1(c2cccs2)CCCC1 | -11 | x | x | x | x
O=C(c1cccc(N2C(=O)CCC2=O)c1)N(Cc1cccnc1)c1nc2c(F)cc(F)cc2s1 | -11 | x | x | x | x
CN(C)S(=O)(=O)c1cccc(NC(=O)CSc2cccc3cccnc23)c1 | 65* | -7 | 0 | 4 | -1
COc1ccccc1-c1ccc(=O)n(CC(=O)N2CCN(C(c3ccccc3)c3ccccc3)CC2)n1 | -11 | x | x | x | x
Cc1cc(C(=O)Nc2nnc(-c3cc(C)n(C)n3)o2)no1 | -15 | x | x | x | x
COc1ccc(-c2cn3c(C)c(C(=O)Nc4ccncc4)sc3n2)cc1 | -5 | -9 | 0 | 10 | -4
O=C(NCCCN1CCN(CCCNC(=O)c2ccccc2F)CC1)c1ccccc1F | 61* | 5 | 0 | -7 | 1
Cc1onc(-c2ccccc2Cl)c1C(=O)N1CCCc2ccccc21 | -3 | -45 | i | 2 | -5
COc1ccc(CNC(=O)c2ccc(Cl)c(S(=O)(=O)N3CCCCCC3)c2)cc1 | x | x | -1 | 1 | 8.7*
Cc1onc(-c2ccccc2Cl)c1C(=O)Nc1nnc(-c2cccs2)o1 | 38* | x | x | x | x
Cc1ccc(/C=C2\SC(=S)N(Cc3ccccc3)C2=O)o1 | 9 | -26 | 0 | 4 | -1
O=C(NCCc1ncc(-c2cccs2)[nH]1)c1c(F)cccc1Cl | 1 | x | x | x | x
O=C(COc1ccc(Cl)cc1)NCc1nnc(SCC(=O)Nc2ccc(OC(F)(F)F)cc2)o1 | -11 | x | x | x | x
SMILES | PriA SSB inh | PrP 5UTR inh | BH1578 lux ind | PrPC TRFRET | FadD28 FP inh
CCOc1ccc(NN=C(C(=O)OC)C(=O)OC)c([N+](=O)[O-])c1 | -2 | -14 | -1 | -5 | -2
COc1ccc(-c2nc(C#N)c(N3CCCCCC3)o2)cc1 | 8 | -10 | i | 10 | 1
COc1cnc(-c2ccccn2)nc1Oc1c(C)cccc1C | 49* | 1 | i | -1 | 1
O=C1C=CC2=C3c4cc(O)c(O)cc4CC3(O)COC2=C1O (stereo unspecified) | 7 | -20 | 0 | 25* | 6
CCCN1CCCc2cc(CCNS(=O)(=O)Cc3cccc(Cl)c3)ccc21 | 55* | x | x | x | x
CCc1cccc2c(C(=O)COC(=O)c3cccc(S(=O)(=O)N(C)C4CCCCC4)c3)c[nH]c12 | -14 | -18 | i | -3 | 22*
CC(=NOCC(=O)OC(C)C(=O)Nc1ccc(C(N)=O)cc1)c1ccc2c(c1)OCO2 (stereo unspecified) | 3 | x | x | x | x
O=C(CC12CC3CC(CC(O)(C3)C1)C2)Nc1nc(-c2ccccn2)cs1 | 97* | x | x | x | x
COc1ccc(C2NCCc3c2[nH]c2ccccc32)cc1CN1CCc2cc(OC)c(OC)cc2C1C (stereo unspecified) | 44* | -22 | 0 | x | -8
CCCN1CCCc2cc(CCNS(=O)(=O)c3ccc(Br)cc3)ccc21 | 52* | x | x | x | x
COC(=O)Cn1c(=NC(=O)CN2C(=O)CCC2=O)sc2cc3c(cc21)OCCO3 | 9 | x | x | x | x
Nc1c(-c2nc(-c3ccncc3)no2)nnn1-c1cccc(F)c1 | -7 | x | x | x | x
O=C(NCC1CCN(S(=O)(=O)c2cccnc2)CC1)c1cc(-c2ccccc2)on1 | -24 | x | x | x | x
CC1CCCCC1=NNC(=S)NCCc1ccccc1 (stereo unspecified) | 44* | x | x | x | x
O=S1(=O)CCC(Nc2ncnc3c2cnn3-c2ccc(F)cc2)C1 (stereo unspecified) | -2 | x | x | x | x
Cc1nn(-c2ccccc2)c(OC(=O)Cc2ccccc2)c1Sc1c(F)c(F)c(F)c(F)c1F | -13 | x | x | x | x
CC1=NN(c2ccccc2)C(=O)/C1=C/c1c(O)n(-c2ccc(F)cc2)[nH]c1=O | x | -17 | -1 | -10 | 19*
CCOC(=O)c1cnn2ccc(NC(=O)COc3cccc4c3OC(C)(C)C4)cc12 | 4 | x | x | x | x
CCCN1CCCc2cc(CCNS(=O)(=O)CC)ccc21 | 46* | x | x | x | x
COC(=O)c1cc(Nc2ccc(C)c(Cl)c2)c2cccc(C)c2n1 | 14 | x | x | x | x
Cc1ccc(NC(=O)N(CCCN2CCOCC2)Cc2cccs2)cc1C | 92* | 4 | 0 | -6 | 0
CCCN1CCCc2cc(CCNC(=O)CCc3ccc(OC)cc3)ccc21 | 66* | x | x | x | x
CC(Nc1cc(N2CCN(C(=O)C(C)(C)C)CC2)ccc1[N+](=O)[O-])c1ccccc1 (stereo unspecified) | 41* | 0 | i | -3 | -4
CCOC(=O)c1c(-c2ccc(OC)cc2)csc1N | 40* | x | x | x | x
O=c1cc2c(=O)oc3cc(O)c(O)oc3c2c(O)c1O | 6 | -4 | -8 | -8 | 11*
SMILES | PriA SSB inh | PrP 5UTR inh | BH1578 lux ind | PrPC TRFRET | FadD28 FP inh
FC(F)(F)c1nc2ccccc2nc1NN=Cc1ccccc1 | 60* | x | x | x | x
Cc1ccc(S(=O)(=O)N(C)c2ccc(C(=O)NCc3cccnc3)cc2)cc1 | 39* | -5 | -5 | -4 | -2
O=S(=O)(NCCOc1cc(N2CCCCC2)ncn1)c1ccc(OC(F)(F)F)cc1 | -15 | x | x | x | x
O=[N+]([O-])c1nn(-c2ccc3c(c2)OCCO3)n(O)c1=Nc1ccc(Cl)cc1 | 21 | 14 | i | -13 | -3
CN(C)c1ccc(NC(=S)NC23CC4CC(CC(C4)C2)C3)cc1 | 45* | -52 | 0 | 2 | 2
NS(=O)(=O)c1ccc(N=Nc2c(O)c(C(=O)O)cc3ccccc23)cc1 | 9 | -20 | -1 | -61 | 5
Cc1ccc(Cc2nnc(NC(=O)c3ccc(S(C)(=O)=O)cc3)o2)c(C)c1 | 4 | x | x | x | x
COc1cccc(C(=O)Nc2nnc(Cc3ccc(S(=O)(=O)C(C)C)cc3)o2)c1 | -3 | x | x | x | x
C[C@H]1CCCN(S(=O)(=O)c2ccc(C(=O)Nc3nnc(Cc4cccs4)o3)cc2)C1 | 91* | x | x | x | x

Source: PubChem BioAssay (several laboratories)
